Several values for one entry are separate records, joined by “and”; a condition that tells them apart may be missing. Equal entries are not always repeated. Results filed as inconclusive are left out. Values without a mark were called inactive. Activity calls are given as the source filed them. Calls follow the shape of the dose curve; as a rule, active = well fitted inhibition curve with a large enough effect in the repeat runs; inconclusive = weak or mixed curves; inactive = no such curve, though single readings can be large or run the other way.
These compounds were tested against Cytochrome P450 1A2 (Homo sapiens) (UniProt P05177) (assay: Cytochrome P450 Family 1 Subfamily A Member 2 (CYP1A2) small molecule antagonists: luciferase reporter qHTS assay (AID 1671199; also: nearly all actives have a fitted effect of over 50% in size)). Conditions: P450-Glo CYP1A2 enzyme, luciferin luminescence, 1 h; series mostly up to 115 µM; activity change, negative = inhibition: at the top concentration.
From the text: National Center for Advancing Translational Sciences [NCATS]
U.S. Environmental Protection Agency [EPA]
National Institutes of Environmental Health Sciences [NIEHS]
National Toxicology Program [NTP]
U.S. Food and Drug Administration [FDA]
Cytochrome P450 (CYP) enzymes are membrane-bound hemeproteins that play a key role in metabolism of drugs and xenobiotics. Evaluation of the effect of chemicals on CYP isozymes is useful to minimize the adverse drug reactions and toxicities in drug development process. Tox21 chemicals were tested for their effect on CYP enzyme activities by using P450-Glo (TM) screening systems (Promega Corporation, Madison, WI). These systems provide a luminescent method containing proluciferin substrates and are converted to luciferin products by CYP isozymes. The luciferin products formed are detected with a luciferin detection reagent, and the amount of light produced is proportional to CYP activity. P450-Glo (TM) CYP1A2 screening system (Catalog. No. V9770) was used to detect the compounds that interfere in CYP1A2 activity. The positive control compound used for CYP1A2 assay is furafylline (Sigma-Aldrich, St. Louis, MO).
Tox21 Assay Protocol Summary:
Two ul of enzyme-substrate mix was dispensed into medium binding white/solid 1536-well plates (Greiner Bio-One North America Inc., Monroe, NC) using a BioRaptr Flying Reagent Dispenser (FRD, Beckman Coulter, Brea, CA). Compounds dissolved in DMSO and positive control (furafyllline) were transferred to the assay plates at 23 nl using a Pintool station (Wako, San Diego, CA). The assay plates were incubated at room temperature for 10 min. Then 2 ul of NADPH regeneration solution was added to each well of the assay plates using an FRD and incubated at room temperature for 1 h. The reaction was stopped by adding 4 ul of detection reagent using an FRD and after 20 min incubation at room temperature the luminescence signal was measured using a ViewLux plate reader (Perkin Elmer, Shelton, CT). Data were expressed as relative luminescence units.
% is scaled to controls: 0 for no effect and ±100 for the full control effect; potency is read from the fitted curve at half-maximal effect.

Cytochrome P450 1A2 (Homo sapiens), sequence (P05177 whole entry, looked up): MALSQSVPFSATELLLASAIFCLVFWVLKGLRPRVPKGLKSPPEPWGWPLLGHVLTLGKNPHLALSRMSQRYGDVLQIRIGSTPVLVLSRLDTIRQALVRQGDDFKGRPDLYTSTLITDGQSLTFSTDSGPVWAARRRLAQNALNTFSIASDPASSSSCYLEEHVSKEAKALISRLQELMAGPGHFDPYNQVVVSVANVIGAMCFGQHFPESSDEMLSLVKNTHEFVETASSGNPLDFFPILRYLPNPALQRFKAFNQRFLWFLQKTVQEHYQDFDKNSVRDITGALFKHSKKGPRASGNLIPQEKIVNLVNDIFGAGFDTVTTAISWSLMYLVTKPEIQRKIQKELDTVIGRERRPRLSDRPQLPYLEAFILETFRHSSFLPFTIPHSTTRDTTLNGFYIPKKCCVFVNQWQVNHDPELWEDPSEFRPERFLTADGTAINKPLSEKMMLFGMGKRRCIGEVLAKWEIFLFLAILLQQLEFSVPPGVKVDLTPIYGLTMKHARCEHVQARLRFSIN

Compound	Potency	activity change, negative = inhibition
Nc1ccc(Cc2ccc(N)c(Cl)c2)cc1Cl	27.3 µM (active)	
Cc1cc(C)c(C2=C(OC(=O)CC(C)(C)C)C3(CCCC3)OC2=O)c(C)c1		-15%
c1ccc2c(c1)[nH]c1cnccc12	7.98 µM (active)	
N#CCCO		-21.9%
COc1cc(C=O)cc2c1[C@H](COC(N)=O)[C@]1(OC(C)=O)ON2C[C@H]2[C@@H]1N2C(C)=O		-0.164%
CC1(c2ccc(Oc3ccccc3)cc2)OC(=O)N(Nc2ccccc2)C1=O (stereo not given)	35.8 µM (active)	
Oc1cccc(-c2ccccc2)c1	17.8 µM (active)	
Oc1c(Cl)c(Cl)cc(Cl)c1Cl	69.1 µM (active)	
O=C(CCCN1CCC2(CC1)C(=O)NCN2c1ccccc1)c1ccc(F)cc1		-4.41% [at 53 µM]
Cc1cc(C)cc(OP(=O)(Oc2cc(C)cc(C)c2)Oc2cc(C)cc(C)c2)c1	22.8 µM (active)	
[Hg+2].[I-].[I-]	3.56 µM (active)	
BrC(Br)C(Br)(Br)Br	31.9 µM (active)	
OC(c1ccc(Cl)cc1)(c1ccc(Cl)cc1)C(Cl)(Cl)Cl	14.2 µM (active)	
CN(C)CCc1c[nH]c2ccc(O)cc12		-22%
ClC1=C(Cl)[C@]2(Cl)[C@@H]3[C@@H](Cl)[C@@H](Cl)C[C@@H]3[C@@]1(Cl)C2(Cl)Cl		-21.9%
Brc1c(Br)c(Br)c(Oc2c(Br)c(Br)c(Br)c(Br)c2Br)c(Br)c1Br		-11% [at 23.6 µM]
COP(=O)(OC)SCn1c(=O)oc2cc(Cl)cnc21	39.9 µM (active)	
ClCCN1CCOCC1		-6.15%
CC(=O)Nc1ccc2c(c1)Cc1ccccc1-2	3.22 µM (active)	
C[C@]12Cc3nonc3C[C@@H]1CC[C@@H]1[C@@H]2CC[C@@]2(C)[C@H]1CC[C@]2(C)O		-18.3% [at 53 µM]

Compound	Potency	activity change, negative = inhibition
CCCCCCCCCCCCCN1CC(C)OC(C)C1 (stereo not given)		-23.1%
CCOC(=O)C1(c2ccccc2)CCN(CCC(C#N)(c2ccccc2)c2ccccc2)CC1		-13.5% [at 53 µM]
Oc1ccc(C2(c3ccc(O)cc3)c3ccccc3-c3ccccc32)cc1	79.6 µM (active)	
Fc1cccc(Cl)c1CCl	39.9 µM (active)	
C[C@]12CC[C@@H]3c4ccc(OC(=O)N(CCCl)CCCl)cc4CC[C@H]3[C@@H]1CC[C@@H]2O		-9.25% [at 53 µM]
CCCCCCCCCBr		1.77%
Oc1cc(Cl)c(Cl)c(Cl)c1	26.8 µM (active)	
COC[C@H](C)N(C(=O)CCl)c1c(C)csc1C		-9.21%
COc1cccc(C(=O)CCN[C@@H](C)[C@H](O)c2ccccc2)c1	24.5 µM (active)	
C=COCCCl		-2.61%
S=C=Nc1cccc2ccccc12	8.85 µM (active)	
CC(C)CCCCCOC(=O)c1ccccc1C(=O)OCCCCCC(C)C	35.2 µM (active)	
CC(=O)O[C@H]1CC[C@@]2(C)C(=CC[C@@H]3[C@@H]2CC[C@]2(C)C(=O)CC[C@@H]32)C1		-22.5%
c1ccc(Nc2ccc3ccccc3c2)cc1	3.54 µM (active) and 3.56 µM (active)	
O=S(=O)(c1ccc(Cl)cc1)c1ccc(Cl)cc1	34 µM (active)	
CCOc1cc(C(C)(C)C)ccc1C1COC(c2c(F)cccc2F)=N1 (stereo not given)	24.2 µM (active)	
Cl/C=C\CCl	35.6 µM (active)	
CCc1nn(C)c(C(=O)NCc2ccc(C(C)(C)C)cc2)c1Cl	22.4 µM (active)	
N#CCc1ccc(Cl)cc1	31.7 µM (active)	
ClC1=C(Cl)C2(Cl)C3C(Cl)C(Cl)CC3C1(Cl)C2(Cl)Cl (stereo not given)		-26.7%

Source: PubChem BioAssay (Tox21)
